Rows were chosen to be rich in hits. Some 1.7% of all compounds tested hit in one or more screens of this group.
GLP1R ag = GLP-1 receptor (human) agonism; P43220; HEK293 GLP-1R CRE-luciferase, luminescence, 4-6 h; cells express a hypersensitive GLP-1R form; Potency, µM (doses to about 45.6 µM), for the others: top-dose activation, actives largely listed as activators; 380,000 tested, 0.007% active; AID 624172; note: % of control where 0% means no effect
Target sequence (P43220 whole entry, looked up): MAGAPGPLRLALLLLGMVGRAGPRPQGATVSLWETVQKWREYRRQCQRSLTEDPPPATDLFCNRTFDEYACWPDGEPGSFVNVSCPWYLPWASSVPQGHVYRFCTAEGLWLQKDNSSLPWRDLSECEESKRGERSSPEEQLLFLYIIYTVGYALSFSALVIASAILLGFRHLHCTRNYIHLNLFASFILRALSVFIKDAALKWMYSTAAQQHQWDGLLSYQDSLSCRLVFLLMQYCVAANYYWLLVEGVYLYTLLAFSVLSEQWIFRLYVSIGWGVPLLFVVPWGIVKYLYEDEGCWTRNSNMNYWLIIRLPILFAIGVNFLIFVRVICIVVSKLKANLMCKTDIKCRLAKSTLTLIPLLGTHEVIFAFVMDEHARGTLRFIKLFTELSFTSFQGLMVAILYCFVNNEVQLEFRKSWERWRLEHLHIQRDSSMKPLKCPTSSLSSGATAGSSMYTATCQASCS
GLP1R inv ag = inverse agonists of human GLP-1 receptor. Potency, µM (top dose mostly 38.3 µM), for the others: at the highest dose activity change, negative = inhibition, hits mostly inhibitors. P43220. HEK293 GLP-1R CRE-luciferase, luminescence, 24 h; GLP-1R form is constitutively active. 410,000 tested, 1.6% active. AID 624417; note: % is set by controls: 0 for no effect and ±100 for the full control effect; nearly all actives have a fitted effect of over 55% in size
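Seeding at 200 cells/uL, 12 h culture, 24 hr compound treatment, then luciferase reagent and a luminescence read; cells are HEK293 stably expressing a constitutively active GLP-1R plus cAMP-responsive luciferase.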
HEK293 tox = cytotoxic in the GLP-1 receptor inverse agonist counter-screen. HEK293 cAMP-luciferase reporter cells, luminescence, 24 h. Potency, µM (highest dose often 38.3 µM), for inactives: at the top dose activity change, negative = inhibition, usual class: inhibitors. 410,000 tested, 0.13% active. AID 624418;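 note: loss of luciferase light is scored as toxicity; % is set by controls: 0 for no effect and ±100 for the full control effect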
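MLSMR compounds, 24 hr on cells at 37 deg C/5% CO2; luminescence after luciferase reagent (12 min RT). Inhibition counted as the undesired cytotoxic outcome.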
* = called active by the depositor; i = inactive; ? = inconclusive; · = no result given; [ ] = dose if it differs, or a comment. Calls come from the whole dose curve; as a rule, active = well fitted curve in the direction sought with a large enough effect; inconclusive = small, poorly fitted or top-dose-only effect, or another doubt; inactive = no such curve, though single readings can be large; an effect the other way counts as inactive or inconclusive. Potency is the fitted concentration of half-maximal effect.

SMILES | GLP1R ag | GLP1R inv ag | HEK293 tox
COc1ccc(C(=O)Nc2cc(S(=O)(=O)c3ccc(Cl)cc3)c(O)c(C)c2C)cc1 | 1% | ? | -10%
CC(C)c1ccc(CNc2nc(-c3ccco3)nn2S(=O)(=O)c2ccc3ccccc3c2)cc1 | · | ? | 4%
CC1CCN(c2ccc(N3C(=O)C4CCCCC4C3=O)cc2[N+](=O)[O-])CC1 (stereo not given) | -12% | 17% | 9%
CCn1c(CSCc2ccc(F)cc2)nnc1SCC(=O)N1CCN(c2ccccc2)CC1 | -7% | ? | -23%
Cc1nn(CCC(=O)NNC(=S)Nc2ccc(F)cc2)c(C)c1Br | 2% | -20% | -24%
Clc1ccc(Cn2c(/C=C/c3ccco3)nc3ccccc32)cc1 | 4% | ? | -19%
COc1ccc(C2NC(=O)NC(C)=C2C(=O)Nc2cc(C)cc(C)c2)c(OC)c1 (stereo not given) | 1% | 9% | 4%
CCN(c1cccc(C)c1)S(=O)(=O)c1ccc(-c2cc(C)no2)s1 | 9% | ? | 19%
COCCS(=O)(=O)N(Cc1ccc(Br)cc1)[C@@H](C)C(=O)OC | 0% | 3% | 6%
Cc1cc(C)c(Cn2c(C)c(CNCc3ccccc3C)c(C(=O)O)c2C)c(C)c1 | · | -24% | -13%
COc1ccccc1C1CC(c2c(-c3ccccc3)c3cc(Cl)ccc3[nH]c2=O)=NN1S(C)(=O)=O (stereo not given) | -6% | 10µM* | -23%
Cc1nc(N2CCCCC2C)c2c(C)c(C(=O)Nc3cccc(C(F)(F)F)c3)sc2n1 (stereo not given) | 4% | 10µM* | ?
CCC(=O)c1ccc(N2CCN(C(=O)c3ccccc3F)CC2)c(F)c1 | 12% | 3% | 0%
CCNC(=S)N/N=C(\C)c1cc2ccccc2o1 | 21% | 4.5µM* | ?
Cc1ccc2c(c1)C(=O)C(=O)N2Cc1ccc(OC(C)C)cc1 | · | 1.1µM* | ?
CC(C)c1ccc(NC(=O)c2cc(S(=O)(=O)N(C)C3CCCCC3)ccc2F)cc1 | · | 10µM* | 5%
Cc1ccc(-n2ncc3c(NC4CCCC4)ncnc32)cc1 | · | ? | -12%
Cc1ccsc1C(=O)C1CCCN(Cc2cccn2-c2ccc(Cl)cn2)C1 (stereo not given) | -6% | ? | ?
S=C(NCCC(c1ccccc1)c1ccccc1)Nc1cccc(Cl)c1 | -4% | 11µM* | ?
Cn1c(=O)c(NC2CCCCC2)c2c3c(cccc31)C(=O)c1ccccc1-2 | -2% | 10µM* | i
O=C(CSc1nnnn1C1CCCC1)Nc1cccc(NC(=O)c2ccco2)c1 | -2% | -23% | -9%
O=C1NC[C@H](CCCCN2C[C@H](Cc3ccccc3)N(CC3CCCCC3)C(=O)C2=O)N(CC2CCCCC2)C1=O | -3% | 18% | 0%
O=C(Nc1ccc(F)cc1)c1ccccc1Oc1ccc(C(F)(F)F)cc1[N+](=O)[O-] | -12% | 10µM* | ?
Cc1ccc(C(=O)Cn2c(=N)n(CCN3CCOCC3)c3ccccc32)cc1 | 5% | ? | 2.5µM*
Cc1cc2c(cc1S(=O)(=O)NCc1ccc(F)cc1)OCCN2C | · | -16% | 12%
SMILES | GLP1R ag | GLP1R inv ag | HEK293 tox
Cc1ccc(/C=C/C(=O)Nc2ccc([N+](=O)[O-])cc2)o1 | -7% | 77% | -4%
CCc1nc2ccc(C(=O)NCCc3c[nH]c4ccccc34)cn2c1N(C=O)CCC(C)C | 0% | 5.6µM* | ?
CO/N=C(/CNC(=O)c1ccc(Cl)cc1Cl)c1ccc(Cl)cc1 | -7% | -6% | 12%
CCCNC(=O)N(C)C[C@H]1Oc2ncc(Br)cc2C(=O)N([C@H](C)CO)C[C@H]1C | 20% | 4% | -14%
S=C(NCCc1ccccc1)N1CCN(C23CC4CC(CC(C4)C2)C3)CC1 | 4% | -10%[0.307 µM] | -1%[0.307 µM]
CC(C)(C)S(=O)N1Cc2cc(C(=O)NCc3ccc(Oc4ccccc4)cc3)nc(-c3cccc(-c4cc5ccccc5o4)c3)c2[C@@H]1CCO (stereo not given in full) | 0% | ? | -5%
Cc1nn(-c2ccccc2)c(C)c1C(=O)NCc1ccc(F)cc1 | 0% | 1% | -12%
COc1ccc(CNC(=O)C2CCN(S(=O)(=O)c3c(C)noc3/C=C/c3cccs3)CC2)cc1 | · | -12% | 3%
O=C(Nc1ccc2c(c1)OCO2)c1cc(C2CCCCN2C(=O)c2ccc3c(c2)CCO3)on1 (stereo not given) | -2% | 10µM* | 0%
Cc1cccc(C2=NN(c3ccccc3)[C@@H](C(=O)N3CCOC3=O)[C@@H]2c2ccc(F)cc2)c1 | 1% | 13µM* | 125%
O=c1cc(COc2ccccc2[N+](=O)[O-])nc2sccn12 | 1% | 34% | 0%
Cc1ccc(O)c(CP(=O)(c2ccccc2)c2ccccc2)c1 | -3% | -17% | 6%[1.53 µM]
COc1cccc(C#Cc2cnc3c(c2)C(=O)N([C@@H](C)CO)C[C@H](C)[C@H](CN(C)C(=O)C2CCC2)O3)c1 | 14% | -13% | -6%
CCCN(C(=O)CCc1nc(-c2ccc(C)cc2)no1)c1ccc(OCC)cc1 | · | 11µM* | 5%
COc1cccc(C(=O)NCC2(c3ccccc3)CCCC2)c1 | 11% | ? | 2%
Cc1ccc(C2c3[nH]c4ccccc4c3CCN2C(=O)c2ccc(N(C)C)cc2)cc1 (stereo not given) | · | ? | -6%
COc1ccccc1NC(=O)COc1ccc2c(c1)OCO2 | 5% | 1% | -28%
COc1cc(C(=O)N2C[C@@H]3CCC[C@H]2C3)ccc1OC1CCN(C(C)=O)CC1 | -6% | 22% | 6%
Cc1ccc(NC(=O)C2CCCN2S(=O)(=O)c2ccc3nc(-c4ccccc4)[nH]c3c2)cc1C (stereo not given) | · | ? | -29%
C[C@H]1NCc2cc(-c3ccc4c(=O)c(C(=O)O)cn(C5CC5)c4c3OC(F)F)ccc21 | -2% | · | ·
NCCSc1c(-c2ccccc2)[nH]c2ccccc12 | -5% | ? | -9%
O=C(N/N=C/c1ccccn1)c1cc(-c2ccccc2)nc2ccccc12 | -5% | ? | 5µM*
COc1cc(-c2nc(-c3ccccc3)c(-c3ccc(Br)cc3)[nH]2)cc(OC)c1O | · | 11µM* | -13%
N=c1n(CCO)c2ccccc2n1Cc1ccccc1F | · | -7% | -17%
O=C(COc1ccc2c(c1)C(=O)CC1(CCCCC1)O2)NCc1ccccc1 | 9% | 11µM* | 11%
CC1CCN(C(=O)c2cc(S(=O)(=O)N3CCCCC3)c[nH]2)CC1 | 4% | -11% | 6%
CCCCC1=NN(C(=O)c2cccnc2)C(O)(C(F)(F)F)C1 (stereo not given) | 2% | ? | 1%

Screening data deposited in PubChem BioAssay by National Center for Advancing Translational Sciences (NCATS).
